Screens from PubChem.
Hits are enriched below; roughly 6% of the tested compounds scored in any of these assays.
BCR signal inh: inhibitors of chronic active B-cell receptor signaling. ABC-DLBCL IkBa-CBG/CBR reporter, luminescence ratio, 4 h. Potency, µM (highest dose often 46.1 µM), for the others: top-dose activity change, negative = inhibition, actives largely listed as inhibitors. actives 0.05% (n = 340,000). AID 493014; active = well fitted inhibition curve with a large enough effect in the signal ratio, with a control signal flat, not every such curve was filed as active; inconclusive = small, poorly fitted or top-dose-only effect, or effect the other way, or a change in a side signal; the % refers to the signal ratio;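 note: potency is the fitted concentration of half-maximal effect; plate controls were basal doxycycline-induced cells for no effect and cells given 10 µM MG132 for full effect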
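Concentration-response series (up to 46 uM) were applied to TMD8 dual-reporter cells for 4 h at 37C with doxycycline. Green/red ratio, after filter-overlap correction, defined %Activity; red signal alone was normalised to basal cells and zero luminescence.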
D1 antagonist: blocks dopamine activation of the human D1 receptor. activity change, negative = inhibition, % at 10 µM. P21728. HEK293 TREx D1 cells, calcium flux, dopamine EC80; hits give low values. actives 3.2% (n = 360,000); in the data active = activity change below about -30%; note: % is set by controls: 0 for no effect and ±100 for the full control effect
Target sequence (P21728 whole entry, looked up): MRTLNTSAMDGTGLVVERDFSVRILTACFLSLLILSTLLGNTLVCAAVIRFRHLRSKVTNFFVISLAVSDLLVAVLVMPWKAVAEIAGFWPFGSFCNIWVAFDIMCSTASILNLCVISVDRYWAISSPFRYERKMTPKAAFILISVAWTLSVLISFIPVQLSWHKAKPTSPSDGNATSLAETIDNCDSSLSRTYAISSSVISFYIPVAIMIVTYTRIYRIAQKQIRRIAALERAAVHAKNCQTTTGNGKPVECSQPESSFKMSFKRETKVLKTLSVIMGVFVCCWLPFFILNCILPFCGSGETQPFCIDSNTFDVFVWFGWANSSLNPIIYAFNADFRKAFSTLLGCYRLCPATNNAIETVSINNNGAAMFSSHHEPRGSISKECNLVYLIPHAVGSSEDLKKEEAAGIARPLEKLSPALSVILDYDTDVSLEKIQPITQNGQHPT
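Tetracycline-induced HEK293 Trex D1 cells, force-coupled to calcium, dye-loaded; compounds added and read 180 s, then EC80 dopamine added and calcium flux tracked kinetically another 180 s.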
DRD3 agonist: activates the human D3 dopamine receptor. P35462. D3R DiscoveRx beta-arrestin cells, luminescence, 90 min. max activation, %. actives 0.58% (n = 410,000). AID 652048; in the data active = max activation above about 30%; note: 0% is about no effect
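Agonist mode: compounds and dopamine controls were applied to plated cells for 90 min at 37 degrees C after an overnight attachment at 1500 cells/well. Luminescent read-out followed 30 - 60 minutes at room temperature with DiscoveRx detection reagent.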
D1 potentiator: enhances dopamine response at the human D1 receptor; P21728; HEK293 TREx D1 cells, calcium flux, dopamine EC20 potentiation; potentiation, % at 10 µM; actives 0.036% (n = 360,000); in the data active = potentiation above about 30%; note: 0% is about no effect
DRD3 antagonist: D3 dopamine receptor (human) antagonism; D3R cells, DiscoveRx beta-arrestin luminescence, antagonist mode; hits give low values; max response, negative = inhibition, %; actives 2.5% (n = 360,000); in the data active = max response below about -50%; inconclusive = no clear call, values can overlap the other calls; note: % is set by controls: 0 for no effect and ±100 for the full control effect
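Cells expressing the human receptor were seeded at 1500 cells/well, incubated overnight at 37 degrees C in 5% CO2, then exposed to library compounds with dopamine controls for 90 minutes at 37 degrees C before luminescent detection.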
D1 ag: activates the human D1 dopamine receptor; HEK293 T-REx D1 cells, calcium flux, agonist mode; P21728; actives 1% (n = 360,000); activation, % at 2 µM; in the data active = activation above about 30%; note: 0% is about no effect
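Inducible HEK293 T-REx D1 cells, force-coupled to calcium signalling, were plated at 4000 cells/well with tetracycline and held overnight at 30 C. After no-wash calcium dye loading, compound-evoked calcium rise over 180 s flagged agonists.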
* = called active by the depositor; u = inconclusive; x = no result given; ! = a repeat was not active.

SMILES | BCR signal inh | D1 antagonist | DRD3 agonist | D1 potentiator | DRD3 antagonist | D1 ag
CN(C)CCCN1c2ccccc2Sc2ccc(C(F)(F)F)cc21 | u | -78.7* | -85.9 | -4.8 | -96.8* | 55.4*
CC(=O)CC1(O)C(=O)N(Cc2ccccc2)c2ccccc21 (configuration not stated) | -1.0% | -85.1* | -7.4 | -12.7 | 9.5 | 2.3
Cc1ccc(-c2c(CN3CCN(c4cccc(C)c4C)CC3)csc2C)cc1 | x | 43.9 | -19.5 | 12.2 | x | 3.0
CN1/C(=C/C(=O)COC(=O)CN2C(=O)C3CC=CCC3C2=O)C(C)(C)c2ccccc21 (configuration not stated) | x | x | 5.7 | x | -8.0 | x
CCOCCCNC(=O)CCc1nnc2ccc(N3CCCCC3)nn12 | 0.8% | -31.4* | -7.4 | 4.5 | 17.3 | 0.9
CCN1CCN(c2ccc(NC(=O)Cc3ccccc3)cc2)CC1 | 14.4% | -61.9* | 0.5 | -6.5 | -22.5 | 3.3
O=Cc1ccc(N2CCCC2)c([N+](=O)[O-])c1 | 2.8% | 6.9 | 0.9 | 0.5 | 9.2 | 1.3
COc1cccc(CN2CCN(c3ncccn3)CC2)c1OC | -3.8% | 9.2 | 10.8 | -3.0 | -1.2 | 0.3
COc1cc(OC)cc(C(=O)Nc2ccc(N3CCOCC3)cc2N2CCOCC2)c1 | u | -51.8* | 3.0 | -2.8 | 14.1 | -0.6
CC(=O)c1ccc(N2C(=O)N(Cc3ccc(F)cc3)c3ccccc3S2(=O)=O)cc1 | u | 8.0 | 49.5* | -2.6 | x | 5.9
COc1cccc(/C=N/NC(=O)c2cc3c(OC)ccc(OC)c3[nH]2)c1O | 3.16µM* | 3.9 | 0.6 | 4.0 | 13.7 | 2.8
Cc1ccc(C(=O)NC(=S)NNC(=O)c2ccccc2)cc1 | -18.6% | -41.8* | 3.2 | -5.2 | 4.1 | 200.0*
Cc1ccccc1NC1=CC(=O)CC(C)(C)C1 | u | 2.5 | -6.3 | 0.7 | -11.0 | 0.5
O=C(OCCN1C(=O)c2cccc3c(N4CCOCC4)ccc(c23)C1=O)c1cc(Cl)cc(Cl)c1 | -0.3% | -9.3 | x | 0.3 | x | 12.3
O=c1cc(-c2ccccc2Cl)oc2c(NS(=O)(=O)c3ccccc3C(F)(F)F)ccc(O)c12 | -2.7% | -30.3* | -13.4 | -7.0 | 0.0 | 1.6
Cc1cc(C(=O)N/N=C/c2ccc(-c3ccc([N+](=O)[O-])cc3C)o2)n[nH]1 | -10.8% | -11.4 | -0.4 | -4.8 | -15.0 | 2.6
COc1ccc(-c2csc(-c3c(N)c(C(=O)c4ccccc4)n4ccccc34)n2)cc1 | x | -3.3 | 0.7 | -2.3 | x | 0.2
O=C(Cc1c(F)cccc1Cl)Nc1cc(S(=O)(=O)N2CCOCC2)ccc1N1CCOCC1 | -8.7% | -2.5 | 4.2 | -1.4 | 3.1 | 4.7
Cc1ccc(C(=O)NNC(=S)NC(=O)c2ccc(Cl)cc2Cl)cc1 | u | 4.4 | 14.1 | 1.9 | 10.6 | 153.6*
CCOc1cccc(/C(O)=C2/C(=O)C(=O)N(CCOC)C2c2ccco2)c1 (configuration not stated) | 5.2% | 7.2 | -1.0 | 4.1 | -55.0* | 0.3
Cc1cccc(N(C(=O)c2nsc(Cl)c2Cl)C(C(=O)NC2CCCC2)c2ccc(O)cc2)c1C (configuration not stated) | u | -39.7* | -11.9 | -7.7 | -20.8 | 6.3
COc1ccc(NC(=O)COC(=O)c2cc(SC)ccc2Cl)c(OC)c1 | -0.2% | 0.8 | 32.4* | -8.9 | -4.2 | 3.9
O=S(=O)(c1ccc2c(c1)OCCO2)N1CCN(S(=O)(=O)c2ccc3nc(Cl)c(Cl)nc3c2)CC1 | x | -20.0 | x | 5.2 | x | 3.7
COc1ccccc1S(=O)(=O)N(C)C[C@H]1OCc2cnnn2CCCC(=O)N([C@H](C)CO)C[C@H]1C | x | x | 3.2 | x | 3.2 | x
CCn1cc(C(=O)NCCOC)c(=O)c2cc(S(=O)(=O)N3CCOCC3)ccc21 | x | 17.8 | 4.1 | -0.8 | x | 1.4
SMILES | BCR signal inh | D1 antagonist | DRD3 agonist | D1 potentiator | DRD3 antagonist | D1 ag
COc1cc(C(=O)NCC(c2cccs2)S(=O)(=O)c2cccs2)cc(OC)c1OC (configuration not stated) | 0.0% | x | 6.3 | -1.0 | x | -0.3
Cc1nc2c(OCCOc3ccc(F)cc3)cccn2c1N(C)C(=O)CCC1CCCC1 | x | x | 7.3 | x | 27.1 | x
COc1cccc(OCCOCCNCCO)c1 | -0.5% | -9.9 | x | -4.5 | x | 3.8
O=[N+]([O-])c1cc(/C=N\O)ccc1Oc1ccc(F)cc1 | u | -52.8* | -6.0 | -3.9 | -26.9 | 1.1
COc1cc(NS(=O)(=O)c2ccc(C)cc2)c2ncccc2c1 | u | -7.6 | -16.3 | -4.3 | -55.0* | 0.7
COC(=O)c1ccc(NC(=O)COC(=O)c2nc3nccc(C)n3n2)cc1 | -2.5% | -35.0* | 7.8 | -2.2 | 13.8 | 3.5
Clc1ccc(SCCOCCN2CCCCC2)cc1 | 1.7% | 9.4 | -14.0 | -4.0 | -79.8* | 18.5
CCN1C=CC2=C(C#N)C(N)C(C#N)(C#N)C(c3ccccc3C(F)(F)F)C2C1 (configuration not stated) | -9.8% | 12.2 | -1.1 | -6.2 | 21.9 | 33.7*
O=C(CSc1nc2c([nH]c3ccccc32)c(=O)n1-c1ccc(Cl)cc1)NCC1CCCO1 (configuration not stated) | x | -1.2 | -2.1 | -4.5 | x | 1.9
COc1ccccc1NC(=O)C1=C(C)Nc2nc(SCc3ccccc3)nn2C1c1ccccn1 (configuration not stated) | x | 8.6 | -6.4 | 2.3 | x | -0.4
Cc1cccc(C)c1NC(=O)CCCN1C(=O)CCn2nc(-c3cn(C)c4ccccc34)cc21 | x | 3.7 | -16.2 | -2.8 | x | 1.0
COc1cc(NS(=O)(=O)c2ccc(NC(=S)NC(=O)c3cccs3)cc2)nc(OC)n1 | 4.4% | -5.6 | 3.9 | 3.2 | -13.5 | 0.8
Cc1ccc(S(=O)(=O)/N=C2\C=C(Nc3ccc(O)cc3)C(=O)c3ccccc32)cc1 | u | x | -12.9 | x | -94.0* | x
Cc1cc(C)cc(C(N)=Nc2cccc(C#N)c2)c1 | -1.4% | -50.2* | -3.9 | -4.0 | 3.2 | 1.8
COC(=O)c1[nH]c2cccc(OC)c2c1NC(=O)C(C)N1CCC(C)CC1 (configuration not stated) | u | 8.8 | -15.2 | -3.7 | -9.1 | 1.1
CCN(CC)CCOC(=O)c1ccc(NC(=O)CCNC(=O)Cn2ccc3ccccc3c2=O)cc1 | -2.0% | -8.2 | 0.3 | -2.7 | -64.1* | 3.2
Cc1ccc(N2C(=O)CC(N3CCN(C)CC3)C2=O)cc1 (configuration not stated) | -3.5% | 2.7 | x | -2.8 | x | -0.8
CN1C(=O)C(N=Nc2ccccc2C(=O)O)N(C)C1=S (configuration not stated) | -0.7% | 2.4 | 5.5 | 3.0 | -4.7 | 45.9*
CCCCN(C=O)c1c(CC)nc2ccc(C(=O)NCc3ccccc3OC)cn12 | x | x | 1.9 | x | -50.8* | x
O=C(N/C(=C/c1cccnc1)C(=O)N1CCOCC1)c1ccccc1 | 0.2% | -0.9 | 3.8 | -7.2 | 9.5 | 2.0
COc1cccc(CSc2nc3n(n2)C(c2cccnc2)C(C(=O)Nc2ccccc2C)=C(C)N3)c1 (configuration not stated) | 0.4% | -6.6 | -4.6 | -1.9 | x | -0.6
